Experimental data taken from PubChem BioAssay.
Values without a mark were called inactive. The rule behind the calls is not given here.

Target: Pantothenate synthetase (Mycobacterium tuberculosis (strain ATCC 25618 / H37Rv)) (UniProt P9WIL5)
Test: Coupled enzyme confirmation of inhibitors against recombinant Mtb PanC (AID 375);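 note: 0% = full reaction with vehicle and 100% = no enzyme background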
Settings: coupled enzyme assay; at 10 µM, hits give high values

Sequence of Pantothenate synthetase (Mycobacterium tuberculosis (strain ATCC 25618 / H37Rv)) (P9WIL5 whole entry, looked up): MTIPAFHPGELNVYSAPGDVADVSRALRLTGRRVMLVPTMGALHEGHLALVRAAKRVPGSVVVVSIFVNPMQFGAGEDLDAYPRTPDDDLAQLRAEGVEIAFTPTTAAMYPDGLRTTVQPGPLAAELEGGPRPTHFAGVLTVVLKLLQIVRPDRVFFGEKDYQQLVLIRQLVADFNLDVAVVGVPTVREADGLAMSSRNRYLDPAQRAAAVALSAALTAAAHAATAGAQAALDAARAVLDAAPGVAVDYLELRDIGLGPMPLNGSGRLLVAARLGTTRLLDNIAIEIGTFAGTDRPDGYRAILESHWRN

Row | Structure (SMILES) | inhibition
1 | CCCCn1nnnc1SCC(=O)N1CCN(C(=O)c2ccco2)CC1 | 0%
2 | CN(Cc1cccs1)C(=O)CCc1ccc(S(=O)(=O)N2CCOCC2)cc1 | 1%
3 | O=C(O)CCn1[nH]c(=O)ccc1=O | 0%
4 | COc1ccc(N(CC(=O)Nc2cc(C)ccc2C)S(=O)(=O)c2c(C)nn(C)c2C)cc1 | 0%
5 | O=S(=O)(c1ccc(S(=O)(=O)N(Cc2ccco2)Cc2ccccc2Cl)cc1)N1CCCC1 | 0%
6 | CC(C)c1nnc(NC(=O)C2CCCCC2)s1 | 1%
7 | O=C(CNc1ccc(Oc2ccccc2)cc1)N1CCOCC1 | 0%
8 | COc1cccc(C2C3=C(N=C4SCC(=O)N42)c2ccccc2CC3)c1OC (configuration not stated) | 4%
9 | CCOC(=O)Cc1nnc(Nc2cccc(O)c2)c2ccccc12 | 9%
10 | Cc1ccc(C(=O)NCc2ccc3c(c2)OCO3)cc1S(=O)(=O)N1CCCCC1 | 0%
11 | CCCCn1nnnc1SCC(=O)Nc1cccc(C)n1 | 1%
12 | COC1CCCCC1NS(=O)(=O)c1ccccc1 (configuration not stated) | 0%
13 | CCN1C(=O)/C(=C/N2CCc3ccccc32)SC1=S | 0%
14 | CC(C)(C)NCc1cc2ccccc2[nH]c1=O | 0%
15 | O=C(CS(=O)(=O)c1cn(Cc2ccc(Cl)cc2)c2ccccc12)N1CCOCC1 | 0%
16 | Fc1ccc(Cn2nnc(-c3ccc(CN4CCOCC4)cc3)n2)cc1 | 0%
17 | O=C(c1ccccc1)N1CCCCC(Sc2nnnn2-c2ccccc2)C1=O (configuration not stated) | 0%
18 | CCCn1c(SCC(=O)Nc2nnc(-c3ccccc3)s2)nnc1-c1ccccn1 | 0%
19 | CCc1ccc(CN(C)CCc2ccccn2)cc1 | 1%
20 | Cc1cc(C)cc(NC(=O)CCNS(=O)(=O)c2ccc3c(c2)oc(=O)n3C)c1 | 0%
21 | Cc1c(C(=O)NCc2ccccn2)oc2ccccc12 | 0%
22 | O=C(CCn1c(=S)[nH]c2ccccc2c1=O)NCC1CCCO1 (configuration not stated) | 4%
